Reference: the supplement of paper PMC8975748
Counter-ions that a name gives are not always drawn.

system: Saccharomyces cerevisiae BY4741 SeMeCo community; experiment: z-score of subpopulation abundance vs DMSO median, subpopulation auxotrophic for LM; higher = larger share of this subpopulation than in DMSO controls; details: 10 µM; 24 h; SM minimal medium; subpopulation (auxotrophy): LM
Description: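 Fluorescent four-plasmid SeMeCo (self-establishing metabolically cooperating S. cerevisiae BY4741 community; plasmids pH-mRuby2, pL-mWasabi, pU-eCFP, pM-TagRFP657) was grown 24 h in minimal SM medium with each Selleck FDA-approved drug at 10 µM in 384-well plates. Cells were fixed and imaged by high-content confocal microscopy. For each auxotrophic subpopulation (and the prototroph), a z-score gives the deviation from the DMSO vehicle-control population median.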

Q: Which “z-score of subpopulation abundance” value does the source give for Oc1cc(Cl)ccc1Oc1ccc(Cl)cc1Cl [Triclosan] here?
A: Its value is -2.25.

Q: Which “z-score of subpopulation abundance” value does the source give for CC(C)N(CCC(C(N)=O)(c1ccccc1)c1ccccn1)C(C)C (stereo not given) [Disopyramide] here?
A: Its value is 1.31.

Q: CC(NC(C)(C)C)C(=O)c1cccc(Cl)c1 (stereo not given) [Amfebutamone (Bupropion) HCl] was tested. Which “z-score of subpopulation abundance” value did it give?
A: Its value is -0.59.

Q: For CN(C)[C@@H]1C(=O)C(C(N)=O)=C(O)[C@@]2(O)C(=O)C3=C(O)c4c(O)ccc(Cl)c4[C@@](C)(O)[C@H]3C[C@@H]12 [Chlortetracycline HCl], which “z-score of subpopulation abundance” value is on record?
A: Its value is -0.46.

Q: CN1C(=O)COc2c(C(=O)NC3CN4CCC3CC4)cc(Cl)cc21 (stereo not given) [Azasetron HCl] was tested. Which “z-score of subpopulation abundance” value did it give?
A: Its value is 1.69.

Q: For N#Cc1nn(-c2c(Cl)cc(C(F)(F)F)cc2Cl)c(N)c1[S+]([O-])C(F)(F)F (stereo not given) [Fipronil], which “z-score of subpopulation abundance” value is on record?
A: Its value is -0.79.

Q: With CCOC(=O)Nc1ccc(NCc2ccc(F)cc2)cc1N [Retigabine 2HCl] as the compound, how does the “z-score of subpopulation abundance” value read?
A: Its value is 0.17.

Q: Which “z-score of subpopulation abundance” value does the source give for CCN1CC2(OC(=O)c3ccccc3NC(C)=O)CCC(OC)C34C1C(CC23)C1(O)CC(OC)C2CC4C1(O)C2OC (stereo not given) [Lappaconitine] here?
A: The value was -0.33.

Q: Which “z-score of subpopulation abundance” value does the source give for CC[C@H]1CN2CC[C@]3(C(=O)Nc4ccccc43)[C@@H]2C[C@@H]1/C(=C\OC)C(=O)OC [Rhynchophylline] here?
A: The value was -0.11.

Q: How did the “z-score of subpopulation abundance” value turn out when C[CH2][Hg][S]c1ccccc1C(=O)[O-].[Na+] [Thimerosal] was run?
A: Its value is 13.9.

Q: How did the “z-score of subpopulation abundance” value turn out when C=C[C@H]1CN2CC[C@H]1C[C@H]2[C@H](O)c1ccnc2ccccc12 [Cinchonidine] was run?
A: Its value is -0.08.

Q: For CCCN1C[C@H](CSC)C[C@@H]2c3cccc4[nH]cc(c34)C[C@H]21 [Pergolide Mesylate], which “z-score of subpopulation abundance” value is on record?
A: The value was -0.22.

Q: For CCN(CC)CCOC(=O)C(O)(c1ccccc1)c1ccccc1 [Benactyzine hydrochloride], which “z-score of subpopulation abundance” value is on record?
A: Its value is 0.4.

Q: Which “z-score of subpopulation abundance” value does the source give for Nc1nc(N)nc(NC2CC2)n1 [Cyromazine] here?
A: Its value is 0.84.

Q: CC1(C)SC2C(N)C(=O)N2C1C(=O)O (stereo not given) [6-Aminopenicillanic acid] was tested. Which “z-score of subpopulation abundance” value did it give?
A: The value was 0.56.

Q: With COc1ccc2c(c1)[C@]13CCCC[C@@H]1[C@H](C2)N(C)CC3 [Dextromethorphan hydrobromide hydrate] as the compound, how does the “z-score of subpopulation abundance” value read?
A: The value was -0.18.

Q: CC(C)=CCOc1c2occc2cc2ccc(=O)oc12 [Imperatorin] was tested. Which “z-score of subpopulation abundance” value did it give?
A: The value was 0.

Q: COc1ccc(C=O)cc1 [p-Anisaldehyde] was tested. Which “z-score of subpopulation abundance” value did it give?
A: The value was -0.17.

Q: How did the “z-score of subpopulation abundance” value turn out when Nc1ccncc1 [4-Aminopyridine] was run?
A: Its value is 0.74.

Q: CC[C@H]1[C@@H]2C[C@H]3[C@@H]4N(C)c5ccccc5[C@]45C[C@@H]([C@@H]2[C@H]5O)N3[C@@H]1O [Ajmaline] was tested. Which “z-score of subpopulation abundance” value did it give?
A: Its value is -0.31.

Q: For CN1[C@@H]2CC[C@H]1C[C@@H](OC(=O)C(CO)c1ccccc1)C2 (stereo not given in full) [Atropine sulfate monohydrate], which “z-score of subpopulation abundance” value is on record?
A: Its value is -0.12.

Q: Which “z-score of subpopulation abundance” value does the source give for CC(=O)O[C@H]1C[C@@H]2CC[C@@H]3[C@H](CC[C@@]4(C)[C@H]3C[C@H]([N+]3(C)CCCCC3)[C@@H]4OC(C)=O)[C@@]2(C)C[C@@H]1[N+]1(C)CCCCC1 [Pancuronium dibromide] here?
A: The value was -1.26.

Q: Which “z-score of subpopulation abundance” value does the source give for CC[C@@]1(O)C(=O)OCc2c1cc1n(c2=O)Cc2cc3ccccc3nc2-1 [Camptothecin] here?
A: Its value is -0.25.

Q: COc1ccc(C(CN(C)C)C2(O)CCCCC2)cc1 (stereo not given) [Venlafaxine HCl] was tested. Which “z-score of subpopulation abundance” value did it give?
A: Its value is 0.27.

Q: With CC[N+](C)(CC)CCOC(=O)C(O)(c1ccccc1)c1ccccc1 [Methylbenactyzine Bromide] as the compound, how does the “z-score of subpopulation abundance” value read?
A: Its value is -0.89.

Q: How did the “z-score of subpopulation abundance” value turn out when CN(C)C(=O)Oc1cccc([N+](C)(C)C)c1 [Neostigmine Bromide] was run?
A: The value was 0.26.

Q: CCN(C)C(=O)Oc1cccc([C@H](C)N(C)C)c1 [Rivastigmine Tartrate] was tested. Which “z-score of subpopulation abundance” value did it give?
A: Its value is 0.

Q: For N[C@@H]1C[C@H]1c1ccccc1 [Tranylcypromine (2-PCPA) HCl], which “z-score of subpopulation abundance” value is on record?
A: Its value is -0.94.

Q: How did the “z-score of subpopulation abundance” value turn out when COc1ccc(C(CN(C)C)C2(O)CCCCC2)cc1 (stereo not given) [Venlafaxine] was run?
A: Its value is -0.51.

Q: For C[N+](C)(C)CCCCCCCCCC[N+](C)(C)C [Decamethonium Bromide], which “z-score of subpopulation abundance” value is on record?
A: The value was -0.15.

Q: CC(C)(O)C(Cl)(Cl)Cl [Chlorobutanol] was tested. Which “z-score of subpopulation abundance” value did it give?
A: The value was 0.13.

Q: Cc1cc(O)ccc1Cl [Chlorocresol] was tested. Which “z-score of subpopulation abundance” value did it give?
A: The value was -0.37.

Q: Which “z-score of subpopulation abundance” value does the source give for CN[C@@H]1[C@@H](O)[C@@H](O[C@@H]2[C@@H](O)[C@H](O[C@H]3O[C@H](CN)CC[C@H]3N)[C@@H](N)C[C@H]2N)OC[C@]1(C)O.CN[C@@H]1[C@@H](O)[C@@H](O[C@@H]2[C@@H](O)[C@H](O[C@H]3O[C@H]([C@@H](C)N)CC[C@H]3N)[C@@H](N)C[C@H]2N)OC[C@]1(C)O.CN[C@@H]1[C@@H](O)[C@@H](O[C@@H]2[C@@H](O)[C@H](O[C@H]3O[C@H]([C@@H](C)NC)CC[C@H]3N)[C@@H](N)C[C@H]2N)OC[C@]1(C)O [Gentamicin Sulfate] here?
A: The value was -0.12.

Q: With O=C(O[C@H]1C[C@H]2CC[C@@H](C1)[N+]21CCCC1)C(O)(c1ccccc1)c1ccccc1 [Trospium chloride] as the compound, how does the “z-score of subpopulation abundance” value read?
A: Its value is -0.54.

Q: Cc1cc(C(C#N)c2ccc(Cl)cc2)c(Cl)cc1NC(=O)c1cc(I)cc(I)c1O (stereo not given) [Closantel] was tested. Which “z-score of subpopulation abundance” value did it give?
A: Its value is 1.19.

Q: How did the “z-score of subpopulation abundance” value turn out when CCC1=C[C@H]2CN3CCc4c([nH]c5ccccc45)[C@](C(=O)OC)(C2)[C@H]13 [Catharanthine] was run?
A: The value was -0.74.

Q: CN(C)C(=O)Oc1ccc[n+](C)c1 [Pyridostigmine Bromide] was tested. Which “z-score of subpopulation abundance” value did it give?
A: The value was -0.35.

Q: Which “z-score of subpopulation abundance” value does the source give for O=C(O[C@H]1C[N+]2(CCCOc3ccccc3)CCC1CC2)C(O)(c1cccs1)c1cccs1 [Aclidinium Bromide] here?
A: Its value is -0.14.

Q: For C[C@H]1O[C@H](O[C@H]2[C@H](O)[C@@H](O)[C@@H](O)[C@H](O)[C@@H]2O)[C@@H](N)C[C@@H]1NC(=N)C(=O)O [Kasugamycin hydrochloride], which “z-score of subpopulation abundance” value is on record?
A: The value was 0.45.

Q: With CC[C@@H](C(N)=O)N1CCCC1=O [Levetiracetam] as the compound, how does the “z-score of subpopulation abundance” value read?
A: The value was -0.55.
